The text below walks through data of PubChem BioAssay (Tox21).

A number with no mark means an inactive call. Records with an inconclusive call do not appear. The source made the active and inactive calls. Unless noted, the call rests on the fitted dose curve; in most records, active means well fitted curve in the direction sought with a large enough effect in the repeat runs; inconclusive means weak or mixed curves; inactive means no such curve, though single readings can be large; an effect the other way counts as inactive or inconclusive.

The target of test [1] is Thyrotropin receptor (Homo sapiens) (UniProt P16473). Put plainly: qHTS assay to identify small molecule antagonists of the thyroid stimulating hormone receptor (TSHR) signaling pathway (AID 1259385; calls by dose curve; further: nearly all actives have a fitted effect of over 20% in size). Summed up:
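TSHR-HEK293 cells were plated and held 18 h at 37C/5% CO2, then given compound plus Ro20-1724 and stimulated with TSH at 1.5 ng/mL final. After 30 min at room temperature, cAMP was detected with cAMP-d2/anti-cAMP-cryptate (1 h) by fluorescence.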
On the technique in general: qHTS replaces the single test concentration by a dilution series.

For test [2], the target named is Progesterone receptor (Homo sapiens) (UniProt P06401). Put plainly: qHTS assay to identify small molecule agonists of the progesterone receptor (PR) signaling pathway (AID 1346784; calls by dose curve; further: nearly all actives have a fitted effect of over 30% in size). In outline:
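Cells (PR-UAS-bla HEK 293T, GripTite) were plated in assay medium containing 2% charcoal-stripped FBS and incubated 6 hr. Test compounds in DMSO were added for 16 hr at 37C. FRET substrate was then loaded for 2 hr at room temperature before fluorescence reading.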

The target is the same in test [3]. Put plainly: qHTS assay to identify small molecule antagonists of the progesterone receptor (PR) signaling pathway (AID 1346795; active means well fitted inhibition curve with a large enough effect in the signal ratio in the repeat runs, not every such curve was filed as active; the % refers to the signal ratio). Summed up: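 Antagonist mode: compounds tested against 1 nM (final) promegestone stimulation in HEK293T cells expressing PR-UAS-bla reporter, 16 hr at 37C, 5% CO2; beta-lactamase activity detected via B/G FRET substrate after 2 hr at room temperature.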

Test [4] can be described thus: qHTS assay to identify small molecule antagonists of the progesterone receptor (PR) signaling pathway - cell viability counter screen (AID 1346798). Further: nearly all actives have a fitted effect of over 50% in size. Further: potency means the concentration at half of the fitted maximal effect. Summed up: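 Counter screen for cytotoxicity: viability of PR-UAS-bla HEK293T cells was measured with CellTiter-Glo luminescence following 16 hr compound exposure in the presence of R5020.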
Test [5] in a line: qHTS assay to identify small molecule agonists of the TGF-beta/Smad signaling pathway - cell viability counter screen (AID 1346829). Further: top concentration of the series differs between compounds; nearly all actives have a fitted effect of over 45% in size. Summed up: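 Cytotoxicity counter screen: CellTiter-Glo luminescence (30 min, room temperature) measured in the SBE-bla HEK 293T reporter wells after 5 hr compound treatment at 37 C and the 2 hr substrate step.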
Test [6] in a line: qHTS assay to identify small molecule agonists of the TGF-beta/Smad signaling pathway (AID 1346859; active means well fitted activation curve with a large enough effect in the signal ratio in the repeat runs, not every such curve was filed as active; the % refers to the signal ratio; further: series mostly up to about 77 µM). In outline: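 Reporter line: HEK 293T with stably integrated SBE-controlled beta-lactamase. Compound exposure lasts 5 hr at 37 C and 5% CO2; substrate loading follows for 2 hr at room temperature, with emission read at 460 and 530 nm.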
The target in test [7] is Thyrotropin-releasing hormone receptor (Homo sapiens) (UniProt P34981). Put plainly: qHTS assay to identify small molecule antagonists of the thyrotropin-releasing hormone receptor (TRHR) signaling pathway (AID 1346877; active means well fitted inhibition curve with a large enough effect in the repeat runs, not every such curve was filed as active; further: series mostly up to about 51 µM). Summed up:
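TRHR-expressing HEK293 cells loaded with calcium dye for 2 h at 37 C; compounds pre-incubated 5 min at room temperature before TRH challenge at 1 nM final. Intracellular calcium fluorescence read kinetically for 3 min; 15 concentrations in triplicate.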

The target is the same in test [8]. Put plainly: qHTS assay to identify small molecule agonists of the thyrotropin-releasing hormone receptor (TRHR) signaling pathway (AID 1346891; calls by dose curve; further: series mostly up to about 58 µM). In outline: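 Cells: TRHR-Hek293, seeded and incubated 18 h. Dye loading: 2 h at 37 °C. Compound added from DMSO stock by pin tool. Read-out: kinetic calcium fluorescence over 3 min.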
Test [9] in a line: Human pregnane X receptor (PXR) small molecule agonists, qHTS cell viability counter screen (AID 1346977). Further: nearly all actives have a fitted effect of over 50% in size. Summed up: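 Cytotoxicity counter screen run in the same wells as the PXR luciferase assay, using PXR-Luc HepG2 cells in charcoal-stripped serum medium. Viability: CellTiter-Fluor fluorescence after 24hr compound treatment.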
A short description of test [10]: Caspase-3/7 induction in HepG2 cells by small molecules, qHTS assay (AID 1346978). Further: nearly all actives have a fitted effect of over 15% in size. Summed up: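 Wild-type HepG2 cells (2,000/well) were settled 5 h at 37 C, 5% CO2, then exposed to compounds in DMSO for 17 h. Caspase-3/7 activity was read by luminescence 30 min after adding Caspase-Glo 3/7 reagent at room temperature.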
Test [11] can be described thus: Caspase-3/7 induction in CHO-K1 cells by small molecules, qHTS assay (AID 1346980). Further: nearly all actives have a fitted effect of over 15% in size. Summed up:
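Wild-type cells were seeded at 1,500 per well and settled 5 hr at 37 C, 5% CO2, then exposed to DMSO-dissolved compounds for 17 hr. Caspase-Glo 3/7 reagent was added, and luminescence was read after 30min at room temperature.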

The nature of test [12]: Caspase-3/7 induction in HepG2 cells by small molecules, qHTS cell viability counter screen (AID 1346981). Further: series mostly up to about 92 µM; nearly all actives have a fitted effect of over 30% in size. In outline: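 Wild-type HepG2 cells, 2,000/well, settled 5 hr at 37 C, 5% CO2 before compound addition. Viability read by CellTiter-Fluor fluorescence, reagent added after 16 hr compound exposure, then 1 hr at 37C, in the same wells as the caspase read.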
Test [13] addresses Nuclear receptor subfamily 1 group I member 2 (Homo sapiens) (UniProt O75469). Put plainly: Human pregnane X receptor (PXR) small molecule agonists, qHTS assay (AID 1346982). Further: nearly all actives have a fitted effect of over 35% in size. Further: potency means the concentration at half of the fitted maximal effect. In outline: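 PXR-Luc HepG2 reporter cells (CYP3A4-driven luciferase) in 5% charcoal-stripped FBS medium, plated 5 h before compound addition, then treated 24 h at 37C. Luciferase read by ONE-Glo luminescence after 30 min at room temperature.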

Test [14] can be described thus: qHTS assay to identify small molecule agonists of the estrogen receptor alpha (ER-alpha) signaling pathway in the presence of an antagonist - cell viability counter screen (AID 1259386).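 Further: series mostly up to about 92 µM; cells exposed to compounds for 22 h at 37 °C before the viability read; nearly all actives have a fitted effect of over 30% in size.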 In outline: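 Cell viability in VM7Luc4E2 cells (endogenous full-length ER-alpha) measured by CellTiter-Fluor fluorescence in the same wells as the luciferase screen. Cells pre-cultured 5 days in charcoal-stripped serum, then treated 22 h with compounds at 15 concentrations plus 10.0nM ICI-182,780.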

Test [15] is described as follows: qHTS assay to identify small molecule agonists of the progesterone receptor (PR) signaling pathway - cell viability counter screen (AID 1346799; calls by dose curve; further: nearly all actives have a fitted effect of over 45% in size; further: potency means the concentration at half of the fitted maximal effect). In outline: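 Cells (PR-UAS-bla HEK293T) are plated at 3,000/well in 2% charcoal-stripped FBS medium, rested 6 hr, dosed and incubated 16 hr at 37C. CellTiter-Glo is then added and luminescence measured after 30 min at room temperature.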

Test [16] is described as follows: qHTS assay to identify small molecule antagonists of the TGF-beta/Smad signaling pathway - cell viability counter screen (AID 1346824). Further: nearly all actives have a fitted effect of over 50% in size. Summed up:
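SBE-bla HEK 293T cells were plated overnight at 37 C, then given compounds in DMSO plus TGF-beta1 (added as 0.25 ng/mL solution) for 5 hr. After the bla read, CellTiter-Glo was added to the same wells and luminescence read after 30 min at room temperature.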

The nature of test [17]: Caspase-3/7 induction in CHO-K1 cells by small molecules, qHTS cell viability counter screen (AID 1346979). Further: nearly all actives have a fitted effect of over 35% in size. In outline: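 Cytotoxicity counter screen run in parallel with the caspase-3/7 assay: CHO-K1 cells, 16hr compound treatment at 37C, then CellTiter-Fluor for 1hr before fluorescence reading.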
Test [18] concerns the target Nuclear receptor subfamily 1 group I member 2 (Rattus norvegicus) (UniProt Q9R1A7). Put plainly: Rat pregnane X receptor (rPXR) activation by small molecules, qHTS assay (AID 1346983). Further: nearly all actives have a fitted effect of over 20% in size. As to conditions: rPXR luciferase reporter cells, One-Glo luminescence, 24 h; stronger effect = higher value. In outline: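 Cell-based rPXR luciferase reporter assay, 2,000 cells per well, rested 5hr at 37 C before compound addition in DMSO, then 24 hr at 37 C. One-Glo reagent was added and luminescence read after 30 min at room temperature.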

The target in test [19] is Nuclear receptor subfamily 1 group I member 2 (Homo sapiens) (UniProt O75469). Put plainly: CYP3A4 induction through human pregnane X receptor (PXR) by small molecules, qHTS assay (AID 1346984). Further: nearly all actives have a fitted effect of over 40% in size. Summed up: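 DPX-2 HepG2 cells carrying a PXR response element and CYP3A4-promoter luciferase construct, treated with compounds 24 hr at 37C. Then P450-Glo CYP3A4 Luciferin-IPA substrate (3uM final) for 3 hr at 37C, One-Glo added, luminescence read.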
Chain of Nuclear receptor subfamily 1 group I member 2 (Homo sapiens) (O75469 whole entry, looked up): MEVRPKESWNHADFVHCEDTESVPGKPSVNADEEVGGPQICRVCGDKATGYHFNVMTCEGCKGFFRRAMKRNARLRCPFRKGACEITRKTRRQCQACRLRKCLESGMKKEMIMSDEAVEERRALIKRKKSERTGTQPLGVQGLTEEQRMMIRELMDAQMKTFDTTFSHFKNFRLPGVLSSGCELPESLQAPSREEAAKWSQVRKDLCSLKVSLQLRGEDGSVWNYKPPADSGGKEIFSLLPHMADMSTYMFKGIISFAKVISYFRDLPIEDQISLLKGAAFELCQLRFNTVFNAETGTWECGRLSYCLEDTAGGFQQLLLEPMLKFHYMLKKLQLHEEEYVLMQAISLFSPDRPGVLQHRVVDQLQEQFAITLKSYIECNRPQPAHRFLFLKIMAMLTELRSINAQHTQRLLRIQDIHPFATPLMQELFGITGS

Test [20] has the same target. Put plainly: Human pregnane X receptor (PXR) activation by small molecules, qHTS assay (AID 1346985). Further: nearly all actives have a fitted effect of over 40% in size. Summed up: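 DPX-2 cells (HepG2 co-transfected with a PXR response element and a CYP3A4-promoter luciferase construct) were seeded at 2,000 per well, rested 5 hr at 37C, then exposed to DMSO-dissolved compounds for 24 hr. Activation was read as luciferase luminescence.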
On the % scale 0 is the no-effect control and ±100 the full control effect.

Chain of Thyrotropin-releasing hormone receptor (Homo sapiens) (P34981 whole entry, looked up): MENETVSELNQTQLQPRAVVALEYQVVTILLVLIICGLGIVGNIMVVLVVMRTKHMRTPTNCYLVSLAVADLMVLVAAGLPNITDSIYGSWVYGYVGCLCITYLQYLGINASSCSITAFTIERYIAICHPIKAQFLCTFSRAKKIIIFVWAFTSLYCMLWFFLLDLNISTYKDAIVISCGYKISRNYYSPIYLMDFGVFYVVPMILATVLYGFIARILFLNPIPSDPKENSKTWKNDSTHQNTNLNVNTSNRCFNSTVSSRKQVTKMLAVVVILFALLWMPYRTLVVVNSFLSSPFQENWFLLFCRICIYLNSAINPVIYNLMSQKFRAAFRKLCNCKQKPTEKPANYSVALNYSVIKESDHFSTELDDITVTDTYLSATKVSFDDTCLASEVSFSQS
Chain of Progesterone receptor (Homo sapiens) (P06401 whole entry, looked up): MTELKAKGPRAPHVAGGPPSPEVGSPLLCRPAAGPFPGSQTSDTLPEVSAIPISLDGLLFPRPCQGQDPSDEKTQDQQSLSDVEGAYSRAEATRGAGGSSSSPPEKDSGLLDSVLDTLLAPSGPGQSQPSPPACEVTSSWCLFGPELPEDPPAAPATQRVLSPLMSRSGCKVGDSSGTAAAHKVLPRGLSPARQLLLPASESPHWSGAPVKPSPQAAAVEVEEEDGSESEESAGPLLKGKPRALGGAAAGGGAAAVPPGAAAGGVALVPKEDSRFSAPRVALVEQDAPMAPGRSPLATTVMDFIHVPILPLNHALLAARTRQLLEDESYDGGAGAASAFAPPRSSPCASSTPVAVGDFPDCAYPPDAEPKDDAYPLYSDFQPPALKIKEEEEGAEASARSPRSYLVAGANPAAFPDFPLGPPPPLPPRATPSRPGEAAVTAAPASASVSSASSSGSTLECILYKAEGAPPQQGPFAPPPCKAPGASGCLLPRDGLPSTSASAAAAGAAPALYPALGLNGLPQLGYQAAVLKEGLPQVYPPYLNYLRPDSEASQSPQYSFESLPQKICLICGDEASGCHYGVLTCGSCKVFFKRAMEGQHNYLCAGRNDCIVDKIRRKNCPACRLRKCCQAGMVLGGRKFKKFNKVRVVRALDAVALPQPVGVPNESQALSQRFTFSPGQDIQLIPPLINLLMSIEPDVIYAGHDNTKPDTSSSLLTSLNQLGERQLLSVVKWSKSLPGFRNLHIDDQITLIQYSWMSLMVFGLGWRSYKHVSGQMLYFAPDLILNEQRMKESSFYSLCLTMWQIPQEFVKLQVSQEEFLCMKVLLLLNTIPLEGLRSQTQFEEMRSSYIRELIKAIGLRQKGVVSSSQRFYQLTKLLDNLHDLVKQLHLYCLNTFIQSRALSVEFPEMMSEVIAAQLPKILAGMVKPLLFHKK
Chain of Thyrotropin receptor (Homo sapiens) (P16473 whole entry, looked up): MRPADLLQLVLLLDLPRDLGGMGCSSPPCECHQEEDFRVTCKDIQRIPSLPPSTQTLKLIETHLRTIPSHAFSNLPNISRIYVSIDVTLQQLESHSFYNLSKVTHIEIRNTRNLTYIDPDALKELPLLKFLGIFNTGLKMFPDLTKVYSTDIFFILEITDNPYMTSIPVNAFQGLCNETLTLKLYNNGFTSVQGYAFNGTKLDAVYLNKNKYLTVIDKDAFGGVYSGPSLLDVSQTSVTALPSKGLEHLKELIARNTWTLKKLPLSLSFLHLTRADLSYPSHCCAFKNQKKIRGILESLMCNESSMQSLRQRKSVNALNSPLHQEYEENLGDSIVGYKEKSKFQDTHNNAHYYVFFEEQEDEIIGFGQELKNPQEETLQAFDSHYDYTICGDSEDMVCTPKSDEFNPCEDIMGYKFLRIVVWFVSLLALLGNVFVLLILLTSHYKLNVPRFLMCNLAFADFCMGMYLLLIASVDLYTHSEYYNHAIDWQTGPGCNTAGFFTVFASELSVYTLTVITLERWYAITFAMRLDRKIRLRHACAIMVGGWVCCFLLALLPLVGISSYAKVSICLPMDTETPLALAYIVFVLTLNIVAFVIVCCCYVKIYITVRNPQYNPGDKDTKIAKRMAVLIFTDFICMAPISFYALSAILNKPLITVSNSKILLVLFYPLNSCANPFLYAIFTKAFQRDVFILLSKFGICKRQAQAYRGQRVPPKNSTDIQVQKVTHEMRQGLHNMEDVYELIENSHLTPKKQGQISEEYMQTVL
Chain of Nuclear receptor subfamily 1 group I member 2 (Rattus norvegicus) (Q9R1A7 whole entry, looked up): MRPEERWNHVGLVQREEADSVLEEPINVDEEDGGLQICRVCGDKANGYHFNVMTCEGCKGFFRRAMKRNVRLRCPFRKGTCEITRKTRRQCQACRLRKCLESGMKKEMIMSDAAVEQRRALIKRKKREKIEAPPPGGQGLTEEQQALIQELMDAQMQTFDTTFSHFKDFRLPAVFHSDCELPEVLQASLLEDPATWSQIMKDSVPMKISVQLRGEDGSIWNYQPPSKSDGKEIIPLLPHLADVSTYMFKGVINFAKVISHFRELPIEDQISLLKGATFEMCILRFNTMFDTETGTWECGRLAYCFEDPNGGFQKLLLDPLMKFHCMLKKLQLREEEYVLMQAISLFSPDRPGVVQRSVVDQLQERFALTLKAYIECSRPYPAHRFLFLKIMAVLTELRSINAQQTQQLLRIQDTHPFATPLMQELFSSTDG

As for `CC(CN)CC(C)(C)CCN` (centres undefined), the compound was classed as inactive in test [1], in test [5], in test [6], in test [7], in test [8] and in test [11]. For the same compound, the Potency result in [2], in test [3], in test [4], in [9], in test [10] and in [12] was “inactive” throughout. Besides, the Potency result in test [13] is “inactive”.
`C[C@@H](Oc1ccc(CNC(=O)c2cccnc2Oc2ccc3c(c2)OCO3)c(F)c1)C(=O)O`: the Potency entry in test [14], in test [2], in test [3], in test [4], in test [15] and in test [9] was “inactive” each time. The Potency result in test [10], in test [17], in test [12] and in [13] was “inactive” throughout. For the same compound, the result in [16], in [5], in [6], in [7], in test [8] and in [11] was inactive.
On to `CC(C)c1ccc2cc(C(C)C)ccc2c1`, for which the call in [1], in [5], in test [6], in test [7] and in [8] was inactive. The Potency entry in test [2], in test [3], in test [4], in test [15], in test [9] and in [10] was “inactive” in each case. Further, the Potency result in test [17] and in [12] was “inactive” in each case. Moreover, in test [13], the Potency was 61.1 µM (active).
As for `O=C1O[C@@H]2[C@@H](O)[C@H](O)O[C@@H]2[C@H]1O`, the compound was classed as inactive in test [1], in test [16], in test [5], in test [6], in [7] and in [8]. For the same compound, the compound was called inactive in test [11]. The Potency result in test [2], in [3], in test [4], in test [9], in test [10] and in [17] was “inactive” throughout. Also, the Potency result in test [12] and in [13] was “inactive” throughout.
For `CCOC(=O)c1ccc(OC(=O)CCCCCN=C(N)N)cc1`, the outcome in [1], in test [16], in test [5], in test [6], in test [7] and in test [8] was inactive. In [11], the call was inactive. In addition, the Potency result in [3], in test [4], in [15], in [9], in test [10] and in test [17] was “inactive” in each case. For the same compound, the Potency result in [12], in [13], in test [19] and in test [20] was “inactive” throughout. Moreover, in [18], the max activation was 0.318%.
For `ClCCCl`, the Potency entry in test [14], in test [3], in test [4], in test [15], in test [9] and in test [10] was “inactive” throughout. Besides, the Potency result in test [17], in test [12] and in test [13] was “inactive” in each case. Also, the result in test [16], in test [5], in test [6], in test [7], in test [8] and in [11] was inactive.
Take `C=C(C)C(=O)OCc1ccccc1`: the Potency result in [14], in [2], in test [3], in test [9], in test [10] and in [17] was “inactive” each time. For the same compound, the Potency result in test [12] and in test [13] was “inactive” throughout. In addition, the Potency in [4] was 30.6 µM (active); in [15], 48.6 µM (active). In addition, the outcome in test [16], in test [5], in test [6] and in test [11] was inactive.
`Cc1cc(Cl)c(C)cc1Cl`: the Potency entry in test [14], in test [3], in test [4], in test [15], in test [9] and in [10] was “inactive” each time. Moreover, the Potency result in test [17], in test [12] and in test [13] was “inactive” throughout. Besides, the result in test [16], in [5], in test [6], in test [7], in test [8] and in test [11] was inactive.
`CC1=CCC(C(C)C)=CC1`: the Potency result in test [14], in [2], in [3], in test [4], in test [15] and in [9] was “inactive” in each case. The Potency entry in test [10], in [17], in test [12] and in [13] was “inactive” each time. Also, the outcome in test [16], in [5], in test [6] and in test [11] was inactive.
